High-throughput results as filed in PubChem.
Nrf2 inh – inhibitors of Nrf2 signaling | 360,000 tested, 2.1% active | Potency, µM (top dose mostly 46 µM), without a hit: at the highest dose activity change, negative = inhibition, most hits filed as inhibitors | A549 ARE-Fluc reporter, luciferase luminescence, 18-24 h; note: % is set by controls: 0 for no effect and ±100 for the full control effect; nearly all actives have a fitted effect of over 60% in size
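Nrf2 function is reported as luminescence of an ARE-controlled luciferase in A549 cells. Compounds were tested at several concentrations, and a CellTiter-Fluor read on the same wells flagged cytotoxicity.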
TrxR1 inh – blocks rat thioredoxin reductase 1; Potency, µM (top dose mostly 114 µM), for inactives: top-dose activity change, negative = inhibition, hits mostly inhibitors; AID 588453; recombinant rTrxR1, NADPH fluorescence consumption, selenite substrate; O89049; 390,000 tested, 1% active; note: % is set by controls: 0 for no effect and ±100 for the full control effect; nearly all actives have a fitted effect of over 65% in size
Target sequence (O89049 whole entry, looked up): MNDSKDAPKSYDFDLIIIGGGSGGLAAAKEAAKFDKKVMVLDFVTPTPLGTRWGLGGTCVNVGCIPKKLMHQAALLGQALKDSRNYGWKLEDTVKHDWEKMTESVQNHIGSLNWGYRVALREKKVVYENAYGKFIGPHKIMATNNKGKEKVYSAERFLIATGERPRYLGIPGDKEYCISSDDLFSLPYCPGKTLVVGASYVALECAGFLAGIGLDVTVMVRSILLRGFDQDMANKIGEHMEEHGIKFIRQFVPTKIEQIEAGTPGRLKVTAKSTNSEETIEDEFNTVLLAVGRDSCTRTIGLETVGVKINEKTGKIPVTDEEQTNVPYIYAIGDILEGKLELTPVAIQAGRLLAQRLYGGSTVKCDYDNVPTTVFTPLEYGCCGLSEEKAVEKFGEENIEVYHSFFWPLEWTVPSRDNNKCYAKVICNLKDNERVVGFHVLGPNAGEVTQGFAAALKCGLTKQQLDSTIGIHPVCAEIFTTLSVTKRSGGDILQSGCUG
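Rat TrxR1 (90 nM in the dispensed reagent) was pre-reduced with 400 uM NADPH for 5 min at room temperature, then incubated with compound for 15 min. After 400 uM selenite was added, NADPH fluorescence (Ex 340/Em 450 nm) was followed for 8 min.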
A549 viability – A549 cytotoxicity, counter-screen for Nrf2 inhibitors. A549 ARE-Fluc cells, CellTiter-Fluor viability, 18-24 h. Potency, µM (top dose mostly 46 µM), for the others: at the highest dose activity change, negative = cytotoxicity, most hits filed as inhibitors. 390,000 tested, 0.16% active. AID 504648; note: % is set by controls: 0 for no effect and ±100 for the full control effect
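A549 ARE_Fluc cells in 5% FBS OPTI-MEM were exposed to compounds in concentration-response for 18-24 h at 37 deg C. Viability was read by CellTiter-Fluor fluorescence (Ex 405/Em 525) after 30 min, before the luciferase read.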
mIDH1 inhibitor – human IDH1 R132H inhibition | AID 602179 | Potency, µM (doses to about 76.6 µM), without a hit: at the highest dose activity change, negative = inhibition, actives largely listed as inhibitors | 390,000 tested, 0.093% active | IDH1-R132H enzyme, NADPH consumption, diaphorase/resazurin fluorescence | O75874; note: % is set by controls: 0 for no effect and ±100 for the full control effect; nearly all actives have a fitted effect of over 65% in size
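IDH1-R132H (0.5 ug/mL dispensed) in pH 7.5 Tris buffer was preincubated 30 min with compound, then given a substrate mix of 0.016 mM NADPH and 2 mM alpha-KG for 80 min at room temperature; remaining NADPH was read by diaphorase/resazurin fluorescence.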
TrxR1 substrate – substrates of rat thioredoxin reductase 1; O89049; 390,000 tested, 0.01% active; Potency, µM (series often up to 114 µM), for inactives: at the highest dose activity change, negative = substrate turnover; purified TrxR1 substrate turnover, NADPH consumption readout; note: % is set by controls: 0 for no effect and ±100 for the full control effect; nearly all actives have a fitted effect of over 50% in size
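Rat TrxR1, dispensed at 90 nM, was prereduced with 400 uM NADPH (final) for 5 min at ~22 deg C, then incubated with compound 15 min before 400 uM selenite. A first-read NADPH fluorescence drop versus no-compound background flagged substrates.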
Mito fusion yeast – mitochondrial division inhibition or fusion activation. Potency, µM (series often up to 46.1 µM), for the others: top-dose growth rescue (activation), actives largely listed as activators. S. cerevisiae fusion-defective mutant growth rescue, CellTiterGlo 48 h. 320,000 tested, 0.23% active; note: % of control where 0% means no effect; nearly all actives have a fitted effect of over 45% in size
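Growth-rescue viability read-out: after 48 h at the non-permissive 37C in glycerol/ethanol YPEG, yeast mitochondrial fusion mutants are measured by CellTiterGlo luminescence; compounds (23 nl pinned per well) restoring growth score as division inhibitors or fusion activators.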
Active calls of the source: *; [ ] = dose if it differs, or a comment. An excerpt weighted towards active compounds, which were near 3.1% of everything screened. Calls come from the whole dose curve; as a rule, active = well fitted curve in the direction sought with a large enough effect; inconclusive = small, poorly fitted or top-dose-only effect, or another doubt; inactive = no such curve, though single readings can be large; an effect the other way counts as inactive or inconclusive. Potency is the fitted concentration of half-maximal effect.

What do the screens show for `COc1ccc(C2Nc3ccccc3C(=O)N2CCc2ccccc2)cc1COc1ccc(NC(C)=O)cc1` (stereo unspecified)?
Nrf2 inh: 5%; A549 viability: 5%

Results for COc1ccc(NC(=O)C(c2ccc(OC)cc2)N(C)C(=O)CC2NC(=O)NC2=O)cc1 (stereo unspecified) ?
Nrf2 inh: 1%; TrxR1 inh: 1%; A549 viability: 1%; mIDH1 inhibitor: 5%; TrxR1 substrate: 2%; Mito fusion yeast: -4%

Results for COc1ccccc1CNc1ccc(-c2nc(-c3cccc(C)c3)no2)cc1[N+](=O)[O-] ?
Nrf2 inh: inconclusive; TrxR1 inh: -10%; A549 viability: 6%; mIDH1 inhibitor: 6%; TrxR1 substrate: -4%

Results for Cc1ccc2c(c1C)-c1c(ccc(C)c1C)C(=O)C2=O ?
Nrf2 inh: inconclusive; TrxR1 inh: inconclusive; A549 viability: inconclusive; mIDH1 inhibitor: 12%; TrxR1 substrate: 45µM*

Results for Cc1nc(N2CCOCC2)c2c(C(=O)N(C)Cc3ccccc3)c(C)oc2n1 ?
Nrf2 inh: 17%; TrxR1 inh: 11%; A549 viability: 9%; mIDH1 inhibitor: 19%; TrxR1 substrate: -3%

How did Cc1ccc(-n2ncc3c(N4CCN(Cc5ccccc5)CC4)ncnc32)cc1Cl do in these assays?
TrxR1 inh: 8%[57.1 µM]; A549 viability: 6%; mIDH1 inhibitor: -11%; TrxR1 substrate: -5%[57.1 µM]

Results for Brc1ccccc1OCCCCn1cnc2ccccc21 ?
Nrf2 inh: 7.3µM*; TrxR1 inh: 20%[57.1 µM]; A549 viability: -22%; mIDH1 inhibitor: 15%; TrxR1 substrate: 5%[57.1 µM]; Mito fusion yeast: -1%

How did COc1ccccc1NC(=O)Cc1csc(NC(=S)Nc2ccc(C)cc2)n1 do in these assays?
Nrf2 inh: inconclusive; TrxR1 inh: 8.9µM*; A549 viability: -28%; mIDH1 inhibitor: -6%; TrxR1 substrate: 4%[57.1 µM]; Mito fusion yeast: -6%

What do the screens show for `O=C(Nc1ccc(F)cc1)c1ccc(S(=O)(=O)NCC2CCCO2)cc1` (stereo unspecified)?
Nrf2 inh: 23µM*; TrxR1 inh: 12%; A549 viability: 23µM*; mIDH1 inhibitor: 2%; TrxR1 substrate: 8%; Mito fusion yeast: 1%

What do the screens show for `C(#Cc1ccccc1)C[N+]1(CC#Cc2ccccc2)CCCCC1`?
Nrf2 inh: 12µM*; TrxR1 inh: 18%[57.1 µM]; A549 viability: -18%; mIDH1 inhibitor: -4%; TrxR1 substrate: -1%; Mito fusion yeast: 13%

How did Cc1ccc2oc(C(=O)N(C)Cc3ccon3)c(C)c2c1 do in these assays?
Nrf2 inh: inconclusive; TrxR1 inh: 14%; A549 viability: 23%; mIDH1 inhibitor: -7%; TrxR1 substrate: -2%; Mito fusion yeast: 0%

How did Cc1ccc2nc(-c3ccc(C)c(NC(=O)COc4ccc(Cl)cc4)c3)oc2c1 do in these assays?
TrxR1 inh: 4%; TrxR1 substrate: 6%

How did CCc1ccccc1NC(=O)C(CC)Sc1ncnc2c1sc1ccccc12 (stereo unspecified) do in these assays?
TrxR1 inh: 14%[57.1 µM]; A549 viability: 2%; mIDH1 inhibitor: -12%; TrxR1 substrate: 0%[57.1 µM]

What do the screens show for `Cn1c(=O)n(C)c2cc(S(=O)(=O)Nc3ccccc3)ccc21`?
Nrf2 inh: 23µM*; TrxR1 inh: 0%; A549 viability: -7%; mIDH1 inhibitor: -6%; TrxR1 substrate: -5%; Mito fusion yeast: 1%

How did COc1cccc2c1C(=O)c1c(O)c3c(c(O)c1C2=O)CC(O)(C(C)=O)CC3OC1CC(O)C(O)C(C)O1 (stereo unspecified) do in these assays?
Nrf2 inh: 10µM*; TrxR1 inh: 23%[11.4 µM]; A549 viability: inconclusive; mIDH1 inhibitor: -5%; TrxR1 substrate: 9%[57.1 µM]

What do the screens show for `Cn1cccc1-c1nc2ccc(NC(=O)c3cccs3)cc2[nH]1`?
Nrf2 inh: 18µM*; TrxR1 inh: -22%; A549 viability: -14%; mIDH1 inhibitor: 3%; TrxR1 substrate: -8%; Mito fusion yeast: 5%

What do the screens show for `CCN(CC)CCNC(=O)CCn1c(=O)c2cccn2c2cccnc21`?
Nrf2 inh: 7%; TrxR1 inh: 13%; A549 viability: -2%; mIDH1 inhibitor: -5%; TrxR1 substrate: 12%

What do the screens show for `CCOC(=O)N1CCN(c2cc(=O)n(-c3ccc(Br)cc3)c(=O)[nH]2)CC1`?
Nrf2 inh: 6%; TrxR1 inh: 18µM*; A549 viability: inconclusive; mIDH1 inhibitor: -3%; TrxR1 substrate: -1%[57.1 µM]; Mito fusion yeast: -1%

How did CCc1ccc(S(=O)(=O)N(C(C)=O)c2ccc3oc4c(c3c2)CCCC4)cc1 do in these assays?
Nrf2 inh: inconclusive; TrxR1 inh: -2%; A549 viability: 7%; mIDH1 inhibitor: 11%; TrxR1 substrate: -1%

Results for O=C(NCc1ccccc1)n1cc(P(=S)(c2ccccc2)c2ccccc2)c2ccccc21 ?
Nrf2 inh: 8%; A549 viability: 1%

Results for Cc1ccc(-c2nnc(Nc3cccc(Br)c3)c3ccccc23)cc1S(=O)(=O)N1CCCCC1 ?
Nrf2 inh: -3%; TrxR1 inh: 18%; A549 viability: 0%; mIDH1 inhibitor: -5%; TrxR1 substrate: 11%

Results for CCC(=O)N1CCc2cc(S(=O)(=O)Nc3ccc4c(c3)OCCO4)ccc21 ?
Nrf2 inh: 21µM*; TrxR1 inh: 6%; A549 viability: -17%; mIDH1 inhibitor: 3%; TrxR1 substrate: 5%; Mito fusion yeast: -2%

How did CCCOc1ccc(/C=C/C(=O)Nc2ccc([N+](=O)[O-])cc2)cc1 do in these assays?
Nrf2 inh: 23µM*; TrxR1 inh: 13%[11.4 µM]; A549 viability: -20%; mIDH1 inhibitor: -1%; TrxR1 substrate: 5%[57.1 µM]; Mito fusion yeast: -5%

Results for CCC(C)NC(=O)c1ccc(-n2c(-c3ccccc3)cc3c2CCCC3)cc1 (stereo unspecified) ?
Nrf2 inh: 18µM*; TrxR1 inh: 14%; A549 viability: -2%; mIDH1 inhibitor: 8%; TrxR1 substrate: -2%

What do the screens show for `O=C(CN1C(=O)NC2(CCCCC2)C1=O)Oc1ccc2c(C(F)(F)F)cc(=O)oc2c1`?
Nrf2 inh: -7%; TrxR1 inh: 40µM*; A549 viability: 2%; mIDH1 inhibitor: -5%; TrxR1 substrate: 9%; Mito fusion yeast: 4%

How did Clc1ccc[n+](CCCCC[n+]2cccc(Cl)c2)c1 do in these assays?
TrxR1 inh: inconclusive; TrxR1 substrate: -2%
